ALDH1A1 inh: inhibitors of human aldehyde dehydrogenase 1A1. Purified ALDH1A1, NADH fluorescence, propionaldehyde substrate. Potency, µM (titrated, usually from 75.3 µM), for inactives: at the highest dose activity, negative = inhibition, most hits filed as inhibitors. hit rate 7.3% among 220,000;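 also: potency is read from the fitted curve at half-maximal effect; plate controls were no enzyme wells and a reference inhibitor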
Target sequence (P00352 whole entry, looked up): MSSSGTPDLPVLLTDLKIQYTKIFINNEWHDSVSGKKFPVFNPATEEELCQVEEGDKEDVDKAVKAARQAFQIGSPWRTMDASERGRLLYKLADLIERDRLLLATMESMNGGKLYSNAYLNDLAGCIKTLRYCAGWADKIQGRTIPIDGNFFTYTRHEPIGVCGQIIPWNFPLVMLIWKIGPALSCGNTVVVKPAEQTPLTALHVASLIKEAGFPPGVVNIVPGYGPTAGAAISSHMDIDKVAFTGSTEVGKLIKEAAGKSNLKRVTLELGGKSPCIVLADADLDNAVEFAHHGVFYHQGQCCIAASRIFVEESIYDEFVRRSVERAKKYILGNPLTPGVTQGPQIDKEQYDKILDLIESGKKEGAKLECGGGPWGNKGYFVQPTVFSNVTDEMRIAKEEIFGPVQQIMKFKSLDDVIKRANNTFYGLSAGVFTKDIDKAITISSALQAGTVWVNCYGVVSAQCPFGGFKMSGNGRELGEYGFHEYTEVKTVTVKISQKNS
PNC inhibitor: perinucleolar compartment assembly inhibition. PC3M PTB-GFP, PNC prevalence imaging, 16 h; active compounds read low. activity change (PNC), negative = inhibition, % at 10 µM. hit rate 3.1% among 140,000;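 active = readout at or below -70, meaning at least 70% loss of cells showing the perinucleolar compartment, a nuclear body marking cancer cells; inconclusive = readout between -30 and a set limit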;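 also: plate controls were DMSO wells for no effect and camptothecin positive control wells for full effect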
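PC3M cells stably expressing PTB-GFP, 750–1000 cells/well, treated 16 h at 37 °C with compound (23 nl of library stock), in duplicate. After paraformaldehyde fixation and Hoechst stain, imaged at 20x; PNC prevalence scored by image analysis.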
HPGD inh: inhibitors of human 15-hydroxyprostaglandin dehydrogenase (HPGD); P15428; AID 894; purified HPGD, NADH fluorescence kinetic, PGE2 substrate; Potency, µM, for the others: at the highest dose activity change, negative = inhibition, hits mostly inhibitors; hit rate 4.3% among 150,000; also: potency is read from the fitted curve at half-maximal effect
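NADH formation kinetics: reaction with 30 uM PGE2 and 1 mM NAD+ (final), 20 nM enzyme, Tris-HCl pH 8 with Tween 20, after 15 min compound preincubation at room temperature. Fluorescence change, last versus first of five reads.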
Numbers without * were called inactive; [ ] = remark or other dose. Only some compounds are listed: those with a hit (about 11% of all), similar ones and a draw of the others. Unless noted, calls follow the shape of the dose curve; as a rule, active = well fitted inhibition curve with a large enough effect (not every such curve was filed as active); inconclusive = small, poorly fitted or top-dose-only effect, or another doubt; inactive = no such curve, though single readings can be large or run the other way. Unless noted, % is scaled to controls: 0 for no effect and ±100 for the full control effect.

For O=C(COC(=O)c1ccc(=O)n(Cc2ccccc2)n1)Nc1ccc2c(c1)OCCO2 the results were ALDH1A1 inh 8.91µM*, PNC inhibitor -9.5 and HPGD inh -19.1%.
CN(C)CC(C)(C)CNC(=O)c1cc(=O)c2ccccc2o1 was read as ALDH1A1 inh 2.4%, PNC inhibitor inconclusive and HPGD inh -4.8%.
Screening CC(C)(C[C@@]1(C)NC(=O)NC1=O)OCc1ccccc1 returned ALDH1A1 inh 2.3%[13.5 µM] and HPGD inh -3.5%.
CO[C@@H]1/C=C\CC(=O)N[C@@H](C)C(=O)OC[C@@H](OC)[C@H](C)/C=C\CC(=O)OC[C@H]1C was read as ALDH1A1 inh 20.3%[13.5 µM].
Screening O=C(c1ccc(-c2ccccc2)cc1)N1CCC(C(=O)N2CCCC2)CC1 returned ALDH1A1 inh -13.6%, PNC inhibitor -3.2 and HPGD inh 15.8µM*.
`Cc1ccc(C(CC(=O)c2ccco2)SCCO)cc1` (stereo not drawn) gave ALDH1A1 inh -9.6%, PNC inhibitor 6.8 and HPGD inh -12.8%.
For Cc1ccc(-c2nn(-c3cc(N4CCNCC4)ccc3[N+](=O)[O-])c(=O)c3ccccc23)cc1 the results were ALDH1A1 inh 3.4%.
Screening S=C(NCCc1ccccc1)NCc1cccs1 returned ALDH1A1 inh -11.8%, PNC inhibitor 25.0 and HPGD inh inconclusive.
`Cc1cnc(C(=O)Nc2ccccc2-n2cccc2)cn1` gave ALDH1A1 inh 15.8µM*, PNC inhibitor -16.9 and HPGD inh -10.9%.
For O=C(O)c1ccccc1CSc1nc2ccccc2o1 the results were ALDH1A1 inh 7.9%, PNC inhibitor 11.2 and HPGD inh -11.7%.
`CCC(Oc1ccccc1)C(=O)NCc1ccc(S(N)(=O)=O)cc1` (stereo not drawn) gave ALDH1A1 inh 12.9%, PNC inhibitor 25.2 and HPGD inh 4.7%.
`O=C(c1ccc(S(=O)(=O)N2CCCCC2)cc1)N1CCN(CCN2C(=O)c3cccc4cccc(c34)C2=O)CC1` gave ALDH1A1 inh 0.631µM*.
COC(=O)c1ccc(NC(=O)CNCc2ccncc2)cc1 was read as ALDH1A1 inh 22.4µM*, PNC inhibitor -18.9 and HPGD inh 0.0%.
Cc1ccc(-n2c(C)cc(C(=O)NS(=O)(=O)c3ccc(C)cc3)c2C)cc1 was read as ALDH1A1 inh -1.1%, PNC inhibitor inconclusive and HPGD inh -14.4%.
COc1ccc(/C=C/C(=O)Nc2ccccc2C(=O)O)cc1 was read as ALDH1A1 inh -9.6%.
O=C(Cc1ccccc1F)Nc1nc(-c2cccnc2)cs1 was read as ALDH1A1 inh 25.1µM*.
Screening COc1ccc(NC(=O)CSc2nnc(-c3ccncc3)n2CC2CCCO2)c(OC)c1 (stereo not drawn) returned ALDH1A1 inh 9.3%, PNC inhibitor inconclusive and HPGD inh -10.7%.
`CCOC(=O)C(NC(=O)CCl)(Nc1sc(C)c(CC)c1C#N)C(F)(F)F` (stereo not drawn) gave ALDH1A1 inh -1.4%, PNC inhibitor inconclusive and HPGD inh -8.4%.
Screening Cc1cccc(N2N=C(C(=O)Nc3nc(C)cs3)CCC2=O)c1 returned ALDH1A1 inh -3.9%.
For CC(Oc1ccc(Cl)cc1Cl)c1nc(-c2ccc(NC(=O)c3ccco3)cc2)no1 (stereo not drawn) the results were ALDH1A1 inh -7.0%, PNC inhibitor 43.1 and HPGD inh inconclusive.
For CCN1CCN(S(=O)(=O)c2ccc(Oc3ccccc3OC)cc2)CC1 the results were ALDH1A1 inh 6.8%.
For CCN(CC)C(=O)CC(c1ccc(F)cc1)c1ccc(OC)cc1 (stereo not drawn) the results were ALDH1A1 inh 0.3%, PNC inhibitor 15.2 and HPGD inh inconclusive.
`CC(=O)c1ccc(N2CCN(C(=O)COc3ccc(F)cc3)CC2)c(F)c1` gave ALDH1A1 inh inconclusive, PNC inhibitor -4.4 and HPGD inh -10.7%.
For COc1ccc(/C=C2/SC(c3ccc(C)cc3)=NC2=O)cc1OC the results were ALDH1A1 inh inconclusive, PNC inhibitor -8.4 and HPGD inh -11.5%.
CCc1nnc(NC(=O)CSc2nc(-c3ccc(F)cc3)cc(-c3ccccc3)c2C#N)s1 was read as ALDH1A1 inh 10µM* and PNC inhibitor -5.3.
For CCc1ccccc1N1CC(C(=O)O)CC1=O (stereo not drawn) the results were ALDH1A1 inh 14.7%, PNC inhibitor -28.6 and HPGD inh -2.4%.
COCCNC(=O)/C(C#N)=C/c1ccc(N2CCOCC2)o1 was read as ALDH1A1 inh 31.6µM*, PNC inhibitor 47.4 and HPGD inh inconclusive.
Screening O=C(COc1ccccc1)NCC1CCCO1 (stereo not drawn) returned ALDH1A1 inh 11.6%, PNC inhibitor 14.1 and HPGD inh -21.1%.
`O=c1cc(CO)oc(C(Nc2ccccn2)c2ccccc2Cl)c1O` (stereo not drawn) gave ALDH1A1 inh 5.01µM*.
O=C(c1ccc2c(c1)OCO2)N1CCCc2ccccc21 was read as ALDH1A1 inh inconclusive and PNC inhibitor 26.7.
`CCCCS(=O)CC(COCc1ccccc1)OC(=O)CSc1nc(C)cc(C)n1` (stereo not drawn) gave ALDH1A1 inh -0.7%, PNC inhibitor 11.8 and HPGD inh 2.5%.
For CCN(CC)S(=O)(=O)c1cc(C(=O)OCC(=O)Nc2cccc(Br)c2)ccc1F the results were ALDH1A1 inh 8.6%, PNC inhibitor 20.4 and HPGD inh -7.0%.
CC(C)[C@@H](OCc1ccccc1)[C@H](C)/C=N\OC[C@@H](O)[C@@H]1O[C@@H]2OC(C)(C)O[C@@H]2[C@H]1O was read as ALDH1A1 inh 1.9%[13.5 µM].
CCOC(=O)Cn1nnnc1C(C(C)C)N(Cc1cccs1)Cc1cc2cc(C)ccc2[nH]c1=O (stereo not drawn) was read as ALDH1A1 inh inconclusive, PNC inhibitor 32.1 and HPGD inh inconclusive.
CCN(CC)S(=O)(=O)c1ccc(OC(C)C)c(NC(=O)c2c3c(nc4ccccc24)CCN(Cc2ccccc2)C3)c1 was read as ALDH1A1 inh inconclusive, PNC inhibitor -20.2 and HPGD inh -8.0%.
`CCN1CCN(C(c2ccc(OC)cc2)c2nnnn2Cc2ccc3c(c2)OCO3)CC1` (stereo not drawn) gave ALDH1A1 inh 2.5%.
C/C(=N/NC(=O)c1ccc2nc[nH]c2c1)c1cccs1 was read as ALDH1A1 inh -4.2%, PNC inhibitor -14.3 and HPGD inh -17.2%.
Screening CC1=CC2C(=O)c3cccc(O)c3C(=O)C2C(O)=C1 (stereo not drawn) returned ALDH1A1 inh inconclusive and HPGD inh -13.3%.
For COc1ccc(S(=O)(=O)NC(CC(=O)NCCc2ccc(OC)c(OC)c2)c2ccco2)cc1 (stereo not drawn) the results were ALDH1A1 inh 12.6µM*, PNC inhibitor inconclusive and HPGD inh -6.2%.
For COc1ccc(CC(=O)Nc2cccc(C)n2)cc1OC the results were ALDH1A1 inh -1.3%, PNC inhibitor -80.9* and HPGD inh -1.0%.
`Cc1cc(C)c2c(c1)cc(C)c1nnc(SCC(=O)Nc3ccc(S(=O)(=O)N4CCCCC4)cc3)n12` gave ALDH1A1 inh 20µM*, PNC inhibitor -24.9 and HPGD inh -6.8%.
Screening C(=N/n1c2ccccc2c2ccccc21)/c1ccco1 returned ALDH1A1 inh 10µM*, PNC inhibitor inconclusive and HPGD inh -14.0%.

High-throughput results: PubChem BioAssay, National Center for Advancing Translational Sciences (NCATS)
